GRP78 ERSR act: inducers of ER stress response in human glioma cells. U87-MG GRP78 promoter luciferase reporter, 16 h. Potency, µM, for inactives: top-dose activation, usual class: activators. hit rate 0.02% among 420,000; further: series mostly up to about 76 µM; % of control where 0% means no effect; nearly all actives have a fitted effect of over 35% in size
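Stably transfected U87-MG human glioma cells carrying a GRP78-based luminescent sensor were seeded at 1000 cells/well, pin-dosed with compounds and incubated 16 h. Luciferase reagent was then added, and end-point luminescence was read after 10 min at room temperature.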
GLS inh: glutaminase GLS (human) inhibition; Potency, µM (doses to about 45.5 µM), without a hit: at the highest dose activity change, negative = inhibition, usual class: inhibitors; hit rate 0.21% among 410,000; O94925; GLS enzymatic activity, qHTS titration; further: on the % scale 0 is the no-effect control and ±100 the full control effect
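Read-out is an Amplex red fluorescence increase coupled through glutamate oxidase and HRP, measured before and after 30 min room-temperature incubation. hKGA is in 45 mM KH2PO4 (pH 8.2) with 0.02% Tween-20; glutamine added as 1mM solution.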
GLP1R inv ag: acts as inverse agonist at human GLP-1 receptor. HEK293 GLP-1R CRE-luciferase, luminescence, 24 h; GLP-1R form is constitutively active. P43220. Potency, µM (series often up to 38.3 µM), for the others: at the top dose activity change, negative = inhibition, usual class: inhibitors. AID 624417. hit rate 1.6% among 410,000; further: on the % scale 0 is the no-effect control and ±100 the full control effect; nearly all actives have a fitted effect of over 55% in size
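Inverse agonism was detected as reduced cAMP-driven luciferase luminescence after 24 h compound treatment. The cells were HEK293 clones expressing constitutively active human GLP-1R with the reporter. Reporter-only and GPR119 cell lines served as counterscreen controls.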
PTHR1 agonist: agonists of human PTHR1 parathyroid hormone receptor; Q03431; HEK293 GP2 PTHR1 cells, GloSensor cAMP luminescence, 1 h; Potency, µM (top dose mostly 115 µM), without a hit: at the highest dose activation, most hits filed as activators; hit rate 0.075% among 410,000; AID 743266; further: nearly all actives have a fitted effect of over 55% in size
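HEK-293-derived GP2 cells expressing PTHR1 and a GloSensor cAMP reporter, 3,000/well, plated overnight, given luciferin plus IBMX (each 0.5 mM as added) for 1 h at 37 °C, then compound for 1 h at 37 °C. Luminescence was read after 15 min at room temperature.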
GLP-1R agonist: agonists of human GLP-1 receptor; P43220; HEK293 GLP-1R CRE-luciferase, luminescence, 4-6 h; cells express a hypersensitive GLP-1R form; Potency, µM (doses to about 45.6 µM), without a hit: top-dose activation, usual class: activators; hit rate 0.007% among 380,000; AID 624172; further: % of control where 0% means no effect
12-LOX inh: inhibitors of human 12S-lipoxygenase ALOX12; Potency, µM (doses to about 108 µM), inactives show top-dose activity change, negative = inhibition, usual class: inhibitors; AID 1671190; P18054; hit rate 1.1% among 580,000; purified 12hLO, xylenol orange hydroperoxide absorbance; further: on the % scale 0 is the no-effect control and ±100 the full control effect
Target sequence (P18054 whole entry, looked up): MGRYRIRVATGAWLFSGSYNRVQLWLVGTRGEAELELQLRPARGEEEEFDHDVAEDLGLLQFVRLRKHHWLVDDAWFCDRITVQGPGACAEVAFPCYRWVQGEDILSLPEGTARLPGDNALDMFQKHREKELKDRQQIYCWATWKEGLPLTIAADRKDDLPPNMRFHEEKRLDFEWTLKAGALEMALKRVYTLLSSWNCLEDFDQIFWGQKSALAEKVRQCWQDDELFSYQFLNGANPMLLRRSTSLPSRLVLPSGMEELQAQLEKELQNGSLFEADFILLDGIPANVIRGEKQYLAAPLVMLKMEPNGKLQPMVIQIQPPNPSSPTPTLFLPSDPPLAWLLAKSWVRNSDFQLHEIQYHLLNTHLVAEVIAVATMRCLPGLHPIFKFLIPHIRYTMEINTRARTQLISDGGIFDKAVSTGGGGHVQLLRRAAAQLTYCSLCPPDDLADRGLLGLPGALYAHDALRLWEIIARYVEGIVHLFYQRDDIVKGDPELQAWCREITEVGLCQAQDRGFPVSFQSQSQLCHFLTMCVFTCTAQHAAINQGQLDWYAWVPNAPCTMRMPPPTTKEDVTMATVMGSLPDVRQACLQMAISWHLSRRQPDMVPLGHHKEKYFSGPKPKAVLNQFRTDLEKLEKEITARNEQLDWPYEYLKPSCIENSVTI
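Hydroperoxide product was detected by ferrous iron/xylenol orange as the 573 to 405 nm absorbance ratio. Arachidonic acid at 40 uM (final) was turned over for 30 min at room temperature by 150 nM human 12hLO, pH 7.0 Hepes buffer, after 15 min compound preincubation.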
Starred values were filed as active, the others as inactive; i = inactive; u = inconclusive; x = not tested or not shown; [ ] = another dose, or the depositor's remark. Most compounds without a hit are left out; they make up all but 2.3% or so of the library. The call rests on the fitted dose curve; in most records, active means well fitted curve in the direction sought with a large enough effect; inconclusive means small, poorly fitted or top-dose-only effect, or another doubt; inactive means no such curve, though single readings can be large; an effect the other way counts as inactive or inconclusive. Potency means the concentration at half of the fitted maximal effect.

SMILES | GRP78 ERSR act | GLS inh | GLP1R inv ag | PTHR1 agonist | GLP-1R agonist | 12-LOX inh
CCOC(=O)Cc1csc(NC(=O)NC2(C(F)(F)F)Oc3cc(Cl)c(Cl)cc3O2)n1 | 0% | -19% | -22% | -14% | -10% | 0.63µM*
CCN(CC)CC(=O)c1c(C)n(C)c2ccc(OC)cc12 | -5% | x | x | x | x | 7.9µM*
O=C(Cc1cn(Cc2cccc(Cl)c2)c2ccccc12)N1CCCCCC1 | -3% | 7% | 10µM* | -32% | 1% | -29%
COc1cc2c(cc1NC(=O)Nc1ccccc1)oc1ccccc12 | 2% | 4% | u | i | -11% | u
O=C(COc1ncnc2ccccc12)Nc1ccc(F)cc1 | x | x | x | x | x | -44%
Cc1ccc(S(=O)(=O)N2CCN(CCNC(=O)c3cccc(C(F)(F)F)c3)CC2)cc1 | x | x | x | x | x | 28µM*
Cc1ccc2nc(N3C(=O)C(O)=C(C(=O)c4ccc(C)o4)C3c3ccc(O)cc3)sc2c1 (stereo unspecified) | 3% | 1% | -17% | -10% | 2% | 28µM*
Cc1[nH]n2c(=O)cc(C(C)C)nc2c1-c1ccccc1 | -3% | 24% | -21% | -8% | -2% | -8%
CCN(Cc1ccccc1)S(=O)(=O)c1ccc(C(=O)N(CCCN(C)C)c2nc3cc4c(cc3s2)OCCO4)cc1 | -7% | -6% | 13µM* | -18% | -11% | u
CCCCCCCCCCCCCC[N+](C)(C)Cc1ccccc1 | -12% | -13% | x | x | -2% | -6%[22.9 µM]
Cc1ccc(C(=O)N(CCN2CCCCC2)CC2CCCN(C3CCCC3)C2)s1 (stereo unspecified) | 4% | -3% | 8.9µM* | -20% | 45% | 61%
Cn1c(CCC(=O)Nc2cc(S(C)(=O)=O)ccc2Cl)nc2cc(S(=O)(=O)N3CCOCC3)ccc21 | -5% | 0% | 15% | -34% | -8% | 45µM*
CCOC(=O)c1cccc(NC(=O)CCn2c(-c3ccc(F)cc3)cc(C(=O)OCC)c2C)c1 | -3% | -11% | 10µM* | i | x | -29%
CCC(C)C(=O)NCCc1ccccn1 (stereo unspecified) | x | x | x | x | x | -14%
O=C1CCSc2c1cccc2C(=O)NCC1CCN(Cc2ccc(Cl)cc2)CC1 | x | x | x | x | x | -25%
Cc1cc(C)c(S(=O)(=O)c2ccccc2C)c(SCC(C)C)n1 | -2% | 1% | u | -5%[57.5 µM] | 1% | 0%
Cc1[nH]n2c(=O)cc(-c3ccc([N+](=O)[O-])cc3)nc2c1-c1ccccc1 | -2% | -14% | u | -10% | -12% | u
Cc1ccc(C)c(OCCC(=O)N2CCN(S(=O)(=O)c3cc(C)ccc3C)CC2)c1 | 4% | -10% | 11µM* | -26% | 11% | u
COC(=O)\C(C(C)=O)=C(/C=C/C=C/C=C/N(C)C)N(C)C | 4% | 11µM* | 20% | -6% | -20% | u
CCCN1CCN(CCCNC(=O)c2ccc3c(Cl)c4c(nc3c2)CCCC4)CC1 | 1% | 1% | 5µM* | i | 11% | 12%
O=c1oc2ccc(F)cc2cc1S(=O)(=O)N1CCc2ccccc2C1 | x | x | x | x | x | 4%
Cc1cc(C(=O)NNc2ccc(F)cc2F)no1 | -6% | 2% | 2.8µM* | i | 0% | 1%
Cc1ccccc1S(=O)(=O)Cc1ccc(C(=O)NCCN2CCCC2)o1 | x | x | x | x | x | -15%
CCCC(=O)NNC(=S)NC(C)C | x | x | x | x | x | 7%
Cc1ccc(C(=O)OCC(=O)c2cc(C)n(Cc3ccco3)c2C)s1 | x | x | x | x | x | -46%
SMILES | GRP78 ERSR act | GLS inh | GLP1R inv ag | PTHR1 agonist | GLP-1R agonist | 12-LOX inh
Cc1csc(CNc2ncnc3ccc(-c4ccc5c(c4)OCCO5)cc23)c1 | 1% | 2% | x | -32% | 1% | 8.9µM*
O=[N+]([O-])c1cc(NS(=O)(=O)c2ccc(Br)s2)c(F)cc1F | x | x | x | x | x | -18%
Oc1ccccc1C=NNC(=S)NC1CC2C=CC1C2 (stereo unspecified) | 7% | 22% | u | -31% | 17% | 45µM*
CC(C)c1ccccc1Cc1cc(C(=O)Nc2ccc(S(=O)(=O)c3ccccc3C(C)(C)C)cc2)c(O)c(O)c1O | x | x | x | x | x | 9.7µM*
CCOc1ccc(CNCc2ccccn2)cc1OCC | x | x | x | x | x | 5%
CC1(C(=O)NCc2ccc(F)c(F)c2)Cc2c(-c3cccc(C(F)(F)F)c3)ccnc2O1 (stereo unspecified) | -3% | -1% | 10µM* | -44% | -1% | -27%
CC(NC(=O)c1cc2ccccc2oc1=O)c1ccc(C(F)(F)F)cc1 (stereo unspecified) | x | x | x | x | x | -30%
COc1cc(/C=C/C(O)=C/C(=O)/C=C/c2ccc(O)cc2)ccc1O | -10% | -13% | 29% | -24% | 0% | 13µM*
O=C(COc1ncnc2ccc(Br)cc12)Nc1ccccc1 | x | x | x | x | x | -9%
O=C1Cc2cccc(=O)c(O)c2C(=O)O1 | -6% | 4µM* | -1% | i | -5% | u
Cc1c(C(=O)OCC2CCCO2)[nH]c2c1C(=O)CC(c1ccc(N(C)C)cc1)C2 (stereo unspecified) | 2% | 8% | u | -93% | 8% | 6.3µM*
Cc1nn(CCc2n[nH]c(=S)n2C2CCCCC2)c(C)c1Br | -4% | u | u | i | -10% | 22µM*
Cc1cc(F)ccc1S(=O)(=O)Nc1ccccc1C(=O)Nc1ncn[nH]1 | -5% | 11% | u | -11%[57.5 µM] | -4% | 9%
COc1cccc(OC)c1C(=O)Nc1cccc(-c2nc3cc(Cl)ccc3o2)c1 | x | x | x | x | x | 0%
COc1cccc(/C=N/NC(=O)Cn2nc(C)c([N+](=O)[O-])c2C)c1O | -6% | -8% | -17% | -7% | -11% | -11%
CN1CCN(NC(=O)COc2cccc(C(F)(F)F)c2)CC1 | -3% | 6% | -11% | 6% | 0% | 16%
